A short description of test [1]: compound effects on lung adenocarcinoma cell viability – A549, calcein-AM fluorescence, 48 h, basal, profiling panel (AID 1162). Note: test concentration not given here. The following applies: higher = more signal.
A short description of test [2]: compound effects on differentiated 3T3-L1 adipocyte viability – cell-based, 3T3-L1 adipocytes, calcein-AM fluorescence, 48 h, basal, profiling panel (AID 1163). Note: test concentration not given here. Particulars: 3T3-L1 adipocytes viability, higher = more signal.
A short description of test [3]: compound effects on hepatocellular carcinoma cell viability – HepG2, calcein-AM fluorescence, 48 h, basal, profiling panel (AID 1164). Note: test concentration not given here. The following applies: higher = more signal.
The nature of test [4]: compound effects on multiple myeloma cell viability – MM1S, calcein-AM fluorescence, 48 h, basal, profiling panel (AID 1165).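 Note: viability of MM1S multiple myeloma cells under basal unstimulated conditions; test concentration not given here.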 Particulars: higher = more signal.
The nature of test [5]: calcein-AM signal in unstimulated myeloma cells – cell-based, calcein-AM fluorescence, 48 h, PK04 Diversity Set, profiling panel (AID 1166).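 Note: cells grown under basal conditions without added stimulus; test concentration not given here.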 Particulars: RPMI8226 myeloma viability, higher = more signal.
Test [6] in a line: JC-1 mitochondrial signal, unstimulated HepG2 cells – cell-based, JC-1 fluorescence, 24 h, 100 nL compound, profiling panel (AID 1167). Note: test concentration not given here. The following applies: HepG2 mitochondrial potential, higher = more signal.
Test [7] can be described thus: JC-1 mitochondrial signal, unstimulated adipocytes – cell-based, JC-1 fluorescence, 3T3-L1 adipocytes, 24 h, 100 nL compound, profiling panel (AID 1168). Note: test concentration not given here. Particulars: JC-1 mitochondrial fluorescence, higher = more signal, called active from +8 up or from −8 down.
A short description of test [8]: JC-1 mitochondrial signal, unstimulated myeloma cells – cell-based, JC-1 fluorescence, RPMI8226, 24 h, 100 nL compound, profiling panel (AID 1169). Note: test concentration not given here. The following applies: JC-1 mitochondrial potential fluorescence, higher = more signal.
Test [9] in a line: JC-1 mitochondrial signal, unstimulated MM1S myeloma – cell-based, JC-1 fluorescence, 24 h, 100 nL compound, profiling panel (AID 1170). Note: test concentration not given here. Particulars: MM1S mitochondrial potential, higher = more signal.
The nature of test [10]: resazurin metabolic signal in A549 cells – cell-based, resazurin fluorescence, 24 h, PK04 Diversity Set, profiling panel (AID 1171). Note: test concentration not given here. The following applies: A549 viability, higher = more signal, called active from +8 up or from −8 down. In general terms: Resazurin is reduced to fluorescent resorufin, in cell work by metabolically active cells.
Test [11] is described as follows: resazurin metabolic signal in HepG2 cells – cell-based, resazurin fluorescence, 24 h, PK04 Diversity Set, profiling panel (AID 1172). Note: test concentration not given here. Particulars: HepG2 viability, higher = more signal.
A short description of test [12]: budding yeast growth changes without added modifier – OD600, strain BY4716, 24 h, basal condition, primary screen (AID 1173). The following applies: S. cerevisiae BY4716 growth, OD600, 24 h; higher = more signal, called active from +8 up or from −8 down.
Test [13] is described as follows: viability profiling in MM1S myeloma cells – cell-based, resazurin fluorescence, basal, 24 h, PK04 Diversity Set, profiling panel (AID 1174). Note: test concentration not given here. The following applies: higher = more signal, called active from +8 up or from −8 down.
The target in test [14] is Dihydroorotate dehydrogenase (quinone), mitochondrial (Plasmodium falciparum (isolate 3D7)) (UniProt Q08210). In words: inhibition of P. falciparum DHODH – biochemical, C-terminal His tag, absorbance 600 nm, primary screen (AID 1175).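 Note: recombinant parasite enzyme with a five histidine tag at its C terminus; test concentration not given here.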 Particulars: PfDHODH enzyme, DCIP absorbance 600 nm; higher = more signal, called active from +8 up or from −8 down.
Test [15] in a line: inhibition of PAO1 biofilm formation – strain PAO1, LB-PBS medium, absorbance 600 nm, primary screen (AID 1176). Note: test concentration not given here. The following applies: P. aeruginosa PAO1 growth/biofilm, A600, 12 h; higher = more signal.
A short description of test [16]: growth modulation of vineyard yeast isolate – strain RM11-1a, OD600, basal, 24 h, primary screen (AID 1177).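 Note: cultures grown under basal conditions with no added stressor; test concentration not given here.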 Particulars: S. cerevisiae RM11-1a growth, OD600, 24 h; higher = more signal, called active from +8 up or from −8 down.
Test [17] is described as follows: growth of efflux-deficient E. coli DRC39 – strain DRC39, OD650, 24 h, E. coli filamentation inducers, primary screen (AID 1178).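 Note: growth measured as culture turbidity by optical density at 650 nm; test concentration not given here.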 Particulars: E. coli DRC39 acrAB, higher = more signal, called active from +8 up or from −8 down.
The nature of test [18]: growth of efflux-deficient E. coli DRC39 – strain DRC39, OD650, 48 h, E. coli filamentation inducers, primary screen (AID 1179).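 Note: screen aims at cell division blockers that make cells filament.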 The following applies: E. coli DRC39 delta-acrAB growth, higher = more signal, called active from +8 up or from −8 down.
A short description of test [19]: viability profiling in RPMI8226 myeloma cells – cell-based, resazurin fluorescence, basal, 24 h, PK04 Diversity Set, profiling panel (AID 1180).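 Note: RPMI8826 multiple myeloma cell line at 5000 cells per well; test concentration not given here.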 The following applies: higher = more signal.
Test [20] deals with E3 ubiquitin-protein ligase XIAP (Homo sapiens) (UniProt P98170). Description: small molecules binding XIAP protein – biophysical, small-molecule microarray, fluorescence 635 nm, primary screen (AID 1181).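 Note: score merges 667 nm emission and signal to noise over triplicate slides.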 The following applies: higher = more signal.

Calls of active or inactive are those of the source. Unless noted, the rule behind the calls is not given here.

Dihydroorotate dehydrogenase (quinone), mitochondrial (Plasmodium falciparum (isolate 3D7)), sequence (Q08210 whole entry, looked up): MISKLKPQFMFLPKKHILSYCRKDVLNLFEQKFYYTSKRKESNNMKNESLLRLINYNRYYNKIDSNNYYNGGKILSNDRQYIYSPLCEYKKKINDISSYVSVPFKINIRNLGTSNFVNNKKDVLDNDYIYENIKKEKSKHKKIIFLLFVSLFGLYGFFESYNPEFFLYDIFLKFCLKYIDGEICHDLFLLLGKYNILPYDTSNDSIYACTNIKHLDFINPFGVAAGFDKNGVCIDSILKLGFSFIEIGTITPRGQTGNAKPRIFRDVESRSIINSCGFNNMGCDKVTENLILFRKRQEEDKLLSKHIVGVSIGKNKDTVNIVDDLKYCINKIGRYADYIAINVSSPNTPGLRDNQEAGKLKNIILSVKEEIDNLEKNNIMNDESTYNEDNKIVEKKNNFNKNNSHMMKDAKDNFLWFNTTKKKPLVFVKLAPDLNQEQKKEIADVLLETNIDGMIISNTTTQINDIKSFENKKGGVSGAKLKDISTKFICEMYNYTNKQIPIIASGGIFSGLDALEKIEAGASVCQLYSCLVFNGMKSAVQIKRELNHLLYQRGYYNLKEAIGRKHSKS
E3 ubiquitin-protein ligase XIAP (Homo sapiens), sequence (P98170 whole entry, looked up): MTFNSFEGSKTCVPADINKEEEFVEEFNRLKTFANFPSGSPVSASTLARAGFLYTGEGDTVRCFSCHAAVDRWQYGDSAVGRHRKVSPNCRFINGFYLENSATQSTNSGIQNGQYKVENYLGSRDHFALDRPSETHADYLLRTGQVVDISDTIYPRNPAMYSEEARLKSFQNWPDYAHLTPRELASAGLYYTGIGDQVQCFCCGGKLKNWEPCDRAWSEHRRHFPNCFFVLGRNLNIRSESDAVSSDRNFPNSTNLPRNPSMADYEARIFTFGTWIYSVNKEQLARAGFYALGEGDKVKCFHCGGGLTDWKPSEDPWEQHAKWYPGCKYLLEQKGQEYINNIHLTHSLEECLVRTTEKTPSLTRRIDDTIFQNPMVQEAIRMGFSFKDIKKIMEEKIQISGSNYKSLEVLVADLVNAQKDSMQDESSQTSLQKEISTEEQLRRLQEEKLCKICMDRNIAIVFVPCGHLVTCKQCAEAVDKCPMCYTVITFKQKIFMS

For `CC(C)c1ccc(NN2C(C(O)c3ccc(N(C)C)cc3)C=CC3C(=O)N(c4ccccc4)C(=O)C32)cc1` (stereo not given), the z-score in test [1] is 1.1; in [2], -1.62; in [3] it was 0.974; in test [4] it was -0.36; in [5] it was -0.368; in [6] it was -0.337. Besides, the z-score in test [7] is -1.22 (inactive); in test [8] it was 0.149; in test [9], -0.811; in test [10], -0.0686 (inactive); in test [11], 0.0387; in test [12], 0.254 (inactive). The z-score in [13] was -0.683 (inactive); in [15], 0.53 (inactive); in [16] it was 0.25 (inactive); in [17], -0.172 (inactive); in test [18] it was 0.766 (inactive); in [19], 0.203. In addition, the composite z-score in [14] is 0.421 (inactive); in test [20], 0.391.

As to `CCN(CC)c1ccc(N2CC=CC34O[C@@H]5/C=C\CCCOC(=O)C5[C@H]3C(=O)N(C(CO)C(C)C)[C@@H]4C2=O)cc1` (stereo not given in full), the z-score in test [1] is -0.0889; in test [2] it was 0.102; in test [3] it was 0.825; in test [4], 0.905; in test [5] it was -0.62; in test [6] it was -0.243. The z-score in test [7] is -0.0916 (inactive); in [8], 0.139; in test [9], -0.26; in [10], -0.506 (inactive); in [11], -0.211; in test [12], 0.282 (inactive). Also, the z-score was -0.2 (inactive) in test [13]; -0.36 (inactive) in test [15]; 0.831 (inactive) in test [16]; -0.0034 (inactive) in [17]; 0.0801 (inactive) in [18]; -0.0389 in test [19]. Also, the composite z-score was -0.952 (inactive) in test [14] and 0.336 in test [20].

For the compound `COC(=O)[C@@]1(Cc2ccc(OC)cc2)[C@H]2c3cc(C(=O)N4CCCC4)n(Cc4cc(F)cc5c4OCOC5)c3C[C@H]2CN1C(=O)c1ccccc1`, the z-score is -1.67 in [1]; -0.151 in [2]; -0.675 in test [3]; -3.31 in test [4]; -3.81 in test [5]; 0.912 in test [6]. Further, the z-score in test [7] was -0.562 (inactive); in test [8] it was -0.753; in test [9], -2.72; in [10], -1.5 (inactive); in test [11], -1.47; in test [12], 0.433 (inactive). Moreover, the z-score was -5.86 (inactive) in test [13]; 0.687 (inactive) in test [15]; -0.334 (inactive) in [16]; -1.32 (inactive) in test [17]; -1.24 (inactive) in test [18]; -3.53 in test [19]. Besides, the figures for the composite z-score in test [14] and in test [20] were -0.607 (inactive) and 0.389, respectively.

As for `COc1ccc([Si](C)(C)[C@H]2[C@H](CCn3cc(CCO)nn3)O[C@@]3(C(=O)N(Cc4ccc(N5CCOC5=O)cc4)c4ccccc43)[C@@H]2C)cc1`, the z-score in test [1] is 0.252; in test [2] it was 0.469; in test [3], 0.161; in test [4], -3.07; in [5], -2.73; in [6], 0.484. Further, the z-score in test [7] was 0.854 (inactive); in test [8] it was -0.911; in test [9], -1.33; in test [10] it was -1.75 (inactive); in test [11], -0.909; in test [12], 0.93 (inactive). The z-score is -2.57 (inactive) in test [13]; 0.802 (inactive) in [15]; 1.22 (inactive) in test [16]; 0.864 (inactive) in [17]; 0.562 (inactive) in [18]; -2.01 in test [19]. Moreover, the values for the composite z-score in test [14] and in test [20] were 0.604 (inactive) and 0.339, respectively.

For the compound `CC(C)(C)OC(=O)CC[C@@]1(C(=O)O)N=C(c2ccc(OCCCO)cc2)O[C@@H]1c1ccccc1N=[N+]=[N-]`, the z-score in test [1] is 0.188; in test [2], -0.364; in [3] it was 0.218; in test [4] it was -0.0694; in test [5] it was -0.385; in test [6] it was -2.88. For the same compound, the z-score in [7] was -1.08 (inactive); in test [8] it was -0.759; in test [9], -1.12; in [10], 0.0421 (inactive); in [11] it was 0.166; in test [12], 0.523 (inactive). The z-score was -0.789 (inactive) in [13]; 0.659 (inactive) in [15]; 0.0589 (inactive) in test [16]; 0.428 (inactive) in test [17]; 0.367 (inactive) in test [18]; -0.105 in test [19]. Further, the composite z-score in test [14] was 0.0016 (inactive); in [20], -0.187.

Consider `CC(C)C[C@@H]1NC(=O)[C@H]2C[C@@H](C(=O)NCCCCCNC(=O)CS)[C@@H](c3cccc(OCCO)c3)N2C1=O`, for which the z-score in test [1] was 0.546; in test [2], -0.206; in test [3] it was -0.158; in [4], -1.11; in [5] it was -0.768; in test [6], -0.0747. Besides, the z-score in test [7] is -0.362 (inactive); in test [8], 0.565; in test [9] it was 0.975; in test [10], 0.276 (inactive); in [11], 0.265; in test [12], -0.45 (inactive). Besides, the z-score in test [13] was -0.229 (inactive); in [15] it was 0.326 (inactive); in test [16], -0.0734 (inactive); in test [17] it was 0.346 (inactive); in test [18], -0.663 (inactive); in test [19] it was -0.492. Further, the composite z-score in test [14] was 0.0225 (inactive); in test [20], 0.379.

In the case of `C=C(COC)C(=O)CC[C@H](OC(C)=O)c1cccc(OCCO)c1`, the z-score in test [1] was -0.0614; in test [2] it was 1.55; in [3] it was -0.116; in test [4], -2.94; in test [5], -1.07; in test [6], -0.331. Also, the z-score is 0.715 (inactive) in [7]; 1.18 in [8]; 0.471 in test [9]; -1.07 (inactive) in [10]; -1.32 in test [11]; -0.764 (inactive) in test [12]. Further, the z-score in [13] is -0.854 (inactive); in test [15] it was -0.73 (inactive); in test [16] it was -0.496 (inactive); in [17], -1.03 (inactive); in [18], -0.639 (inactive); in [19] it was -1.27. The composite z-score was -0.859 (inactive) in test [14] and 0.0346 in test [20].

With `O=C1O[C@@H](c2ccccc2)[C@@H](c2ccccc2)N2[C@@H](c3ccc(OCCO)cc3)[C@]3(C(=O)Nc4ccc(C#CC5=CCCCC5)cc43)[C@@H](C(=O)O)[C@H]12`, the z-score was 1.09 in test [1]; 0.771 in test [2]; -0.128 in test [3]; -3.21 in [4]; -4.57 in [5]; -4.12 in test [6]. Further, the z-score in test [7] is -4.9 (inactive); in test [8] it was -0.946; in [9], -1.42; in [10] it was 0.872 (inactive); in test [11], 0.332; in test [12], -0.734 (inactive). Besides, the z-score was -1.5 (inactive) in test [13]; 2.07 (inactive) in test [15]; 1.44 (inactive) in test [16]; 0.448 (inactive) in test [17]; 0.0447 (inactive) in test [18]; -1.43 in [19]. For the same compound, the composite z-score is -13.5 (active) in test [14] and 0.104 in test [20].

As to `COC(=O)C1=CC(CCCO)=CC(C2CC2)N(Cc2sc3ccccc3c2Cl)C=C1C(=O)OC` (stereo not given), the z-score in test [1] was -0.637; in test [2], 0.326; in test [3], -0.514; in [4], -2.99; in [5] it was -4.06; in test [6], 0.00468. For the same compound, the z-score in test [7] is 0.235 (inactive); in test [8], -0.915; in [9], 0.00801; in test [10], 0.0509 (inactive); in [11], -0.908; in test [12] it was -1.32 (inactive). Moreover, the z-score in test [13] was -0.944 (inactive); in [15], -0.0065 (inactive); in [16], 1.61 (inactive); in test [17], 0.386 (inactive); in test [18], -0.444 (inactive); in [19] it was -0.691. Further, the composite z-score in test [14] was -4.56 (inactive); in test [20] it was -0.0172.

The record behind these values is PubChem BioAssay.
